HCV inh = HCV inhibition | Huh7.5.1 HCVcc-Cre infection, luciferase reporter, 44 h | Potency, µM (highest dose often 41.8 µM), for inactives: top-dose activity change, negative = inhibition, actives largely listed as inhibitors | actives 3.4% (n = 340,000) | AID 651820; active = well fitted inhibition curve with a large enough effect; inconclusive = small, poorly fitted or top-dose-only effect, or another doubt; inactive = no such curve, though single readings can be large or run the other way; note: potency is the fitted concentration of half-maximal effect
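Whole-lifecycle infectious HCVcc-Cre system; cells 1,000/well, compound then virus (~0.5 moi) added 4 h after plating, 44 h culture. Luciferase read 15 sec following 15 min substrate incubation, room temp.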
HCMV inh = blocks human cytomegalovirus replication | HFF cells, HCMV-luciferase reporter, 72 h; active compounds read low | activity change, negative = inhibition, % at 57.5 µM | actives 4.5% (n = 410,000) | AID 1259415; in the data active = activity change below about -60%; inconclusive = no clear call, values can overlap the other calls; inactive = above about -39%
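Two compound doses tested in HFFs infected with HCMV-luciferase, MOI 1 PFU/cell, 72 h at 37C. Lysate luminescence read with OneGlo; data normalized against buffer-only and 10uM Salinomycin inhibitor controls.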
Vaccinia mCherry = vaccinia inhibition (mCherry reporter); actives 0.63% (n = 310,000); Vaccinia virus mCherry reporter infection, fluorescence; Potency, µM (highest dose often 36.5 µM), for the others: at the highest dose activity change, negative = inhibition, most hits filed as inhibitors; calls by dose curve; tested in A549 cells; note: potency is the fitted concentration of half-maximal effect; nearly all actives have a fitted effect of over 35% in size
Lassa entry inh = Lassa virus entry inhibition; Lassa virus pseudotype entry inhibition, cell reporter; Potency, µM (series often up to 37.9 µM), without a hit: top-dose activity change, negative = inhibition, hits mostly inhibitors; actives 1.2% (n = 300,000); calls by dose curve; tested in HEK293 cells; note: potency is the fitted concentration of half-maximal effect; nearly all actives have a fitted effect of over 50% in size
VACV Venus inh = vaccinia inhibition (Venus reporter) | AID 720580 | Vaccinia virus Venus reporter expression, fluorescence | actives 0.46% (n = 330,000) | Potency, µM (series often up to 36.5 µM), without a hit: at the highest dose activity change, negative = inhibition, most hits filed as inhibitors; calls by dose curve; tested in A549 cells; note: potency is the fitted concentration of half-maximal effect; nearly all actives have a fitted effect of over 30% in size
MARV entry inh = Marburg virus entry inhibition | actives 1.8% (n = 300,000) | AID 540276 | Potency, µM (titrated, usually from 37.8 µM), for inactives: at the top dose activity change, negative = inhibition, usual class: inhibitors | Marburg virus pseudotyped entry inhibition, cell reporter; calls by dose curve; tested in HEK293 cells; note: potency is the fitted concentration of half-maximal effect
The depositor's hits bear a star; i = inactive; ? = inconclusive; · = not tested or not shown; ! = a repeat was not active; [ ] = dose if it differs, or a comment. Most compounds without a hit are left out; they make up all but 7.8% or so of the library. % is set by controls: 0 for no effect and ±100 for the full control effect.

SMILES	HCV inh	HCMV inh	Vaccinia mCherry	Lassa entry inh	VACV Venus inh	MARV entry inh
COc1cccc(N2CCN(C(=O)CC(C)(C)CC3=NS(=O)(=O)c4ccccc4N3)CC2)c1	11µM*	-72*	-8%	?	-15%	-17%[46.1 µM]
Cc1ccccc1Cn1c(O)c(N=NC(=S)Nc2ccccc2F)c2ccccc21	2.2µM*	?	·	?	·	?
C=CCn1c(=N)n(CC(O)COc2ccccc2OC)c2ccccc21 (configuration not stated)	?	-14	1%	·	1%	·
Cc1ccc(Cn2c(O)c(N=NC(=S)Nc3ccccc3F)c3cc(S(=O)(=O)N4CCOCC4)ccc32)cc1	?	0	·	·	·	·
O=c1nc2sc3ccccc3n2c(=O)n1-c1cccc(Cl)c1	11µM*	·	-2%	?	-13%	?
NC(=O)C1CCN(c2ncnc3c2cnn3-c2cccc(Cl)c2)CC1	·	55	-8%	28%[46.1 µM]	-1%	·
Cc1nn(-c2ccccc2)c(Cl)c1C1C(C#N)=C(N)Oc2n[nH]c(C)c21 (configuration not stated)	6%	-103*	i	-16%	-16%	27%
CCc1ccc(NC(=O)CCS(=O)(=O)c2ccc(Br)cc2)cc1	4%	-62*	·	·	·	·
CCOCCCN(C)C1CCN(C(=O)c2oc3ccccc3c2NC(=O)c2cccc([N+](=O)[O-])c2)CC1	14µM*	0	?	?	-2%	?
CSc1ccc2c(c1)C(N1CCN(C)CC1)Cc1ccccc1S2 (configuration not stated)	?	-75*!	?	18µM*	?	6.3µM*
Cc1ccc(NC(=O)c2cc(S(=O)(=O)N3CCOCC3)c(Br)s2)cc1	-25%	-39	-26%	10µM*	-17%	-25%
COc1ccc(C)cc1NS(=O)(=O)c1ccc(NC(=O)CN(c2cc([N+](=O)[O-])ccc2C)S(C)(=O)=O)cc1	10µM*	-35	-30%	?	?	3.7µM*
Cc1ccc(CN(C(=O)c2ccccc2Br)C2CCS(=O)(=O)C2)o1 (configuration not stated)	·	36	-2%	7%[46.1 µM]	-4%	-9%[46.1 µM]
COCc1nn2c(N)c(-c3ccccc3)cnc2c1-c1ccccc1	-4%	20	i	?	-20%	12%[46.1 µM]
O=C(COc1ccccc1)N1CCN(c2ccc([N+](=O)[O-])c(N3CCCCC3)c2)CC1	7.1µM*	-7	-13%	?	-12%	-13%
Cc1ccc(F)c(C(=O)N2CC3ON=C(c4c(F)cccc4Cl)C3C2)c1F (configuration not stated)	·	4	·	·	·	·
O=C(CCNS(=O)(=O)c1ccc2c(c1)CCN2C(=O)C1CC1)Nc1ccc(F)cc1F	·	-10	-9%	-15%[46.1 µM]	1%	·
C(=Nc1cnc2ccccc2c1)c1cccnc1	·	·	-8%	·	-4%	·
COc1ccc(S(=O)(=O)N2CC3CC(C2)c2cccc(=O)n2C3)cc1 (configuration not stated)	13%	-65*	6%	-9%	-1%	-26%[46.1 µM]
Cc1cc(-c2ccnc(-n3ncc(C(=O)NCCc4cccnc4)c3C)n2)c(C)s1	·	·	-13%	·	-27%	·
N#Cc1cc(N2CCCCC2)c([N+](=O)[O-])cc1C#N	20%	-64*	·	2%	·	3%
COc1cc2c(cc1OC)CN(C(=O)c1cccc(S(=O)(=O)N3CCc4ccccc43)c1)CC2	?	?	-29%	4µM*	-2%	4µM*
O=c1[nH]c2ccccc2n1CCCN1CCCCC1	5%	7	-5%	3%	-10%	?
CCOC(=O)c1cccc(NC(=O)CN2C(=O)c3ccccc3Sc3ncccc32)c1	·	-4	-18%	?	-8%	·
CC1CCCN(CC(O)CN2CCN(CC(O)CN3CCCC(C)C3)C(C)C2)C1 (configuration not stated)	9%	-13	i	3%[46.1 µM]	6%	1.1µM*
Cc1cccc(Cn2cc(C(=O)Nc3ccc(F)c(C(F)(F)F)c3)ccc2=O)c1	·	?	-13%[7.34 µM]	-23%[46.1 µM]	-7%[7.34 µM]	·
COc1ccccc1C(=O)Nc1ccccc1OCc1cc(=O)n2cc(C)sc2n1	·	3	14%	?	13%	-21%[46.1 µM]
CCCCCC(=O)Nc1cc(S(=O)(=O)N2CCCCC2)ccc1N1CCCCC1	?	-18	-11%	-5%	-11%	?
CCn1nc(C)cc1-c1nnc(Sc2ncc([N+](=O)[O-])s2)n1C	3.5µM*	-96*	·	·	·	·
CC(C)NC(=O)COC(=O)CNC(=O)C1CCCCC1	·	·	4%	·	-15%	·

Assay outcomes from PubChem.
